Data as given in PubChem BioAssay (EPA / NIEHS).
Inconclusive results are not listed. The source made the active and inactive calls. The calls were made as follows, unless noted: active = hit-call score of the fitted dose curve at least 0.9, where 1 is the maximum; inconclusive = response in the unintended direction; inactive = score below 0.9.

Key:
[1] = Tanguay_ZF_120hpf_CFIN_legacy: (Legacy) Oregon State University Tanguay Lab 120 Hour Post-fertilization zebrafish Assay for Caudal Fin Malformation (AID 2283649)
Summary of the method: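 Binary presence or absence of caudal fin malformation at 120 hpf, read by brightfield microscopy, with DMSO as baseline. Larvae came from 5D wild-type embryos exposed statically from 6 hpf at 28C after pronase dechorionation.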

[2] = Tanguay_ZF_120hpf_PIG_legacy: (Legacy) Oregon State University Tanguay Lab 120 Hour Post-fertilization zebrafish Assay for Pigmentation Malformation (AID 2283650)
Summary of the method: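 Pigment malformation recorded as a binary call at 120 hpf in zebrafish (Tropical 5D) exposed singly from 6 hpf after pronase dechorionation. Static, sealed, 28C exposure, 0.64% DMSO; mortality excludes scoring; positive-direction fit against DMSO.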

[3] = Tanguay_ZF_120hpf_TRUN_legacy: (Legacy) Oregon State University Tanguay Lab 120 Hour Post-fertilization zebrafish Assay for Truncated Body (AID 2283655)
Summary of the method: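 Truncated body is recorded as a binary endpoint at 120 hpf by brightfield imaging of wild-type 5D larvae. Exposure runs statically from 6 hpf at 28C with 0.64% DMSO; embryos dying earlier are not scored.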

[4] = Tanguay_ZF_120hpf_NC_legacy: (Legacy) Oregon State University Tanguay Lab 120 Hour Post-fertilization zebrafish Assay for Notochord and Tail Malformation (AID 2283656)
Summary of the method: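 Binary scoring of notochord distortion by brightfield microscopy; embryos dying were not scored. Wild-type Tropical 5D embryos, chorion removed, exposed singly and statically from 6 to 120 hpf, 28C, sealed, 0.64% DMSO.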

[5] = Tanguay_ZF_120hpf_PFIN_legacy: (Legacy) Oregon State University Tanguay Lab 120 Hour Post-fertilization zebrafish Assay for Pectoral Fin Malformation (AID 2283648);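 also: each larva judged yes or no for fin defect by brightfield with dead larvae skipped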
Summary of the method: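 Pectoral fin malformation was recorded as a binary endpoint at 120 hpf in wild-type Tropical 5D larvae, which had been dechorionated and exposed statically from 6 hpf at 28C in 0.64% DMSO. Dead embryos were excluded.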

[6] = Tanguay_ZF_120hpf_CIRC_legacy: (Legacy) Oregon State University Tanguay Lab 120 Hour Post-fertilization zebrafish Assay for Circulatory Malformation (AID 2283651)
Summary of the method: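 Binary circulatory malformation call at 120 hpf by brightfield imaging of zebrafish larvae; chorion removed at 4 hpf, static exposure from 6 hpf in sealed dark plates at 28C, final DMSO 0.64%; non-mortality endpoints skipped if embryo died.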

[7] = read-out: solute carrier (SLC22A6), SLC22A6 (gene 9356); experiment: LTEA_HepaRG_SLC22A6: Life Technologies and Expression Analysis (LTEA) Assay for solute carrier (SLC22A6) using HepaRG (AID 2283653; active = hit-call score of the fitted dose curve at least 0.9, where 1 is the maximum; inactive = score below 0.9); conditions: mRNA level, 48 h; actives raise or lower the signal
Summary of the method: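 Read-out is SLC22A6 transcript level by qRT-PCR, normalised to three housekeeping genes and fitted for gain or loss relative to 0.5% DMSO vehicle. Human HepaRG cells received chemicals at up to 100 uM for 48 h.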

[8] = read-out: solute carrier (SLC10A1), SLC10A1 (gene 6554); experiment: LTEA_HepaRG_SLC10A1: Life Technologies and Expression Analysis (LTEA) Assay for solute carrier (SLC10A1) using HepaRG (AID 2283657; active = hit-call score of the fitted dose curve at least 0.9, where 1 is the maximum; inactive = score below 0.9); conditions: mRNA level, 48 h; actives raise or lower the signal
Summary of the method: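 SLC10A1 transcript measured by TaqMan qRT-PCR, housekeeping-normalised, after 48 h chemical treatment of human HepaRG cells. Eight concentrations (half-log, max 100 uM, 0.5% DMSO vehicle) in duplicate; fitted bidirectionally against DMSO baseline.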

[9] = Tanguay_ZF_120hpf_SWIM_legacy: (Legacy) Oregon State University Tanguay Lab 120 Hour Post-fertilization zebrafish Assay for Swim Bladder Malformation (AID 2283654);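 also: swim bladder malformation in each larva scored yes or no under brightfield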
Summary of the method: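 Scoring is binary for swim bladder defects at 120 hpf, by brightfield inspection of zebrafish larvae. Embryos were exposed singly from 6 hpf after pronase dechorionation, at 28C with 0.64% DMSO; mortality excluded scoring.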

[10] = read-out: kallikrein-3 (KLK3), KLK3 (gene 354); experiment: LTEA_HepaRG_KLK3: Life Technologies and Expression Analysis (LTEA) Assay for kallikrein-3 (KLK3) using HepaRG (AID 2283652; active = hit-call score of the fitted dose curve at least 0.9, where 1 is the maximum; inactive = score below 0.9); conditions: mRNA level, 48 h; actives raise or lower the signal
Summary of the method: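 KLK3 transcript levels were measured by TaqMan qRT-PCR with normalisation to three housekeeping genes. HepaRG cultures received chemicals for 48 h at up to 100 uM (half-log, 8 points, 0.5% DMSO vehicle), fitted in both directions against DMSO.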

Measured: AC50

NCc1cccc(C2CCN(C(=O)c3ccc(C#Cc4ccccc4F)o3)CC2)c1
inactive: [1] | [2] | [3] | [4]

CCCC(=O)OCCC(C)C
inactive: [5] | [2] | [6] | [3] | [4]

CN(C)C(=O)C1(N2CCCCC2)CCN(CC[C@@]2(c3ccc(Cl)c(Cl)c3)CN(C(=O)c3ccccc3)CCO2)CC1
inactive: [5] | [1] | [2] | [6] | [3] | [4]

CCN(Cc1cccc(S(=O)(=O)O)c1)c1ccc(C(=C2C=CC(=[N+](CC)Cc3cccc(S(=O)(=O)O)c3)C=C2)c2ccccc2S(=O)(=O)[O-])cc1
inactive: [1] | [2] | [6] | [3]

CCOC(=O)O[C@H](C)OC(=O)c1ccc2c(c1)cc(C(=O)NC1CCN(C(C)C)CC1)n2Cc1cc(-c2ccc(Cl)s2)on1
inactive: [5] | [1] | [2] | [6] | [3] | [4]

Cc1oc2c(NC(=O)c3c(Cl)cccc3Cl)cccc2c1C(C)(C)O
inactive: [5] | [1] | [2] | [6] | [3] | [4]

OCCO
inactive: [5] | [1] | [2] | [6] | [3] | [4]

C[C@]12CC[C@@H]3c4ccc(O)cc4CC[C@H]3[C@@H]1CC[C@H]2O
active: [8] 72.6 µM
not listed: [9] | [10]
inactive: all other assays above

Cc1occc1C(=O)Nc1ccc(C(=O)N2CCC(F)(F)/C(=C\C(=O)N3CCC(N4CCCCC4)CC3)c3ccccc32)cc1
active: [8] 41.9 µM
inactive: [1] | [2] | [7] | [3] | [4]

c1ccc2ccccc2c1
inactive: [5] | [2] | [6] | [3] | [4]

Oc1ccc2ccccc2c1
active: [2] 12.9 µM | [3] 50.2 µM
inactive: [5] | [6] | [4]

CCCCCCCCOc1ccc(C(=O)c2ccccc2)c(O)c1
inactive: [5] | [1] | [2] | [3] | [4]

O=C(O)c1ccccc1C(=O)OCc1ccccc1
inactive: [1] | [2] | [6] | [4]

O=C1CCC(C2CCCCC2)CC1
inactive: [5] | [2] | [6] | [3] | [4]

O=c1c(-c2ccc(O)cc2)coc2cc(O)cc(O)c12
inactive: [1] | [2] | [6] | [3] | [4]

CC(C)(C)c1cc(/C=C2\SC(N)=NC2=O)cc(C(C)(C)C)c1O
inactive: [1] | [2] | [3]

Cc1ccc(C(C)C)cc1
inactive: [5] | [2] | [6] | [9] | [3] | [4]

CN(C[C@@H](CC[N+]12CCC(C3CCCCC3)(CC1)CC2)c1ccc(Cl)c(Cl)c1)C(=O)c1cc(C(F)(F)F)cc(C(F)(F)F)c1
inactive: [5] | [6] | [9] | [3]

Clc1cc(Cl)c2c(c1)N=C1CCCCCN1C2
inactive: [5] | [1] | [2] | [6] | [4]

O=c1[nH]sc2ccccc12
inactive: [5] | [2] | [6] | [3] | [4]

CCCCCCCCCCCC[N+](C)(C)C
inactive: [1] | [2] | [6] | [9] | [3] | [4]

CN(C)c1ccc(C(=C2C=CC(=[N+](C)C)C=C2)c2ccc(N(C)C)cc2)cc1
inactive: [5] | [2] | [6] | [3]

CC1=CC(=O)/C(=C(/C)O)C(=O)O1
inactive: [1] | [2] | [6] | [3] | [4]

CCN(CC)C(=O)c1cc(S(=O)(=O)Cc2ccccc2)c(N2CCC(c3ccccc3)CC2)cc1N(CC)CCN(C)C
inactive: [5] | [6] | [7] | [3] | [4] | [8]

Cc1cc2c(cc1C(F)(F)F)N(C(=O)Nc1ccc(Oc3cccnc3C)nc1)CC2
inactive: [1] | [2] | [3] | [4]

CN1C(=O)N(c2ccccc2Br)Cc2cnc(Nc3ccc4c(c3)OCC(CO)O4)nc21 (stereo unspecified)
active: [2] 49.7 µM
inactive: [5] | [6] | [9] | [3]

COCC(C)OCC(C)OCC(C)O (stereo unspecified)
inactive: [2] | [6] | [3] | [4]

Cc1ncc(CO)c(CO)c1O
inactive: [2] | [6] | [9] | [3] | [4]

c1ccc(C[n+]2cccc3ccccc32)cc1
inactive: [2] | [6] | [3] | [4]

COc1ccc2cc(S(=O)(=O)N[C@H](CC(=O)N[C@H](Cc3ccc(CN4[C@H](C)CCC[C@@H]4C)cc3)C(=O)N(C)C(C)C)c3ccc4c(c3)OCO4)ccc2c1
inactive: [2] | [6] | [3] | [4]

CCCCOC(=O)CC(CC(=O)OCCCC)(OC(C)=O)C(=O)OCCCC
inactive: [2] | [6] | [9] | [3]

CCO[Si](CCCNC(N)=O)(OCC)OCC
inactive: [2] | [6] | [9] | [3] | [4]

CO[C@H]1/C=C/O[C@@]2(C)Oc3c(C)c(O)c4c(O)c(c(/C=N/N5CCN(C)CC5)c(O)c4c3C2=O)NC(=O)/C(C)=C\C=C\[C@H](C)[C@H](O)[C@@H](C)[C@@H](O)[C@@H](C)[C@H](OC(C)=O)[C@@H]1C
inactive: [2] | [6] | [9] | [3]

NC(=O)c1nc(-c2cccc(-c3cc(F)ccc3OCC(F)(F)C(F)(F)F)c2)n[nH]1
active: [2] 26.7 µM | [6] 27.3 µM | [3] 27 µM
inactive: [4]

CCCCOC(=O)c1ccc(O)cc1
inactive: [4]
active: [2] 36.9 µM | [6] 40.3 µM | [3] 21 µM

Cc1c2ccccc2c(C)c2c1ccc1ccccc12
inactive: [2] | [6] | [3] | [4]

COc1cc(C(=O)NC2CCN(C)CC2)ccc1Nc1ncc2c(n1)N(C1CCCC1)CC(F)(F)C(=O)N2C
inactive: [2] | [9]
active: [3] 31 µM | [4] 33 µM

c1ccc2n[nH]nc2c1
inactive: [2] | [6] | [3] | [4]

CC(C)(c1cc(Br)c(O)c(Br)c1)c1cc(Br)c(O)c(Br)c1
inactive: [2] | [6] | [3] | [4]

O=C(O)Cn1c(=O)n(Cc2ccc(Br)cc2F)c(=O)c2ccc(Cl)cc21
inactive: [2] | [6] | [3] | [4]

Cc1cc(F)ccc1-c1cc(N2CC[C@@H](O)[C@H]2CO)ncc1N(C)C(=O)C(C)(C)c1cc(C(F)(F)F)cc(C(F)(F)F)c1
inactive: [2] | [6] | [3] | [4]

CC[C@H](NC(=O)c1cc(F)ccc1NS(=O)(=O)c1cccc2cccnc12)c1ccccc1
inactive: [1] | [6] | [3] | [4]

O=c1ccc2ccccc2o1
inactive: [2] | [6] | [3] | [4]

CC1(C)NC(=O)N(c2ccc([N+](=O)[O-])c(C(F)(F)F)c2)C1=O
inactive: [2] | [6] | [9] | [3] | [4]

O=C(Nc1ccc(Cl)cc1)Nc1ccc(Cl)c(Cl)c1
inactive: [2] | [6] | [3] | [4]

Cc1cn([C@H]2C[C@H](N=[N+]=[N-])[C@@H](CO)O2)c(=O)[nH]c1=O
inactive: [2] | [6] | [9] | [3] | [4]

CCCCCCCCCC(=O)O
inactive: [2] | [6] | [3] | [4]

O=C(OCCCCCCOC(=O)c1ccccc1)c1ccccc1
inactive: [1] | [6] | [3] | [4]

CCCCCCCC[Si](OCC)(OCC)OCC
inactive: [2] | [3] | [4]

CC/C(=C(/CC)c1ccc(O)cc1)c1ccc(O)cc1
inactive: [6]

Cc1cccc2ccccc12
inactive: [2] | [6] | [9] | [3] | [4]

O=C=NCCCCCCN=C=O
inactive: [1] | [6] | [3]

CCCCCCCCN(C)CCCCCCCC
inactive: [6] | [3] | [4]

CC(C)(O)c1ccc(CNC(=O)c2cccnc2Oc2ccc3nonc3c2)cc1
inactive: [1] | [6] | [3]

COc1cccc([C@H](O)C2CCN(CCc3ccc(F)cc3)CC2)c1OC
inactive: [1] | [3] | [4]

O=C1c2ccccc2C(=O)N1CCc1noc(-c2ccc(CN3CCCCCC3)s2)n1
active: [8] 11.1 µM
not listed: [1] | [5] | [9]
inactive: all other assays above

Cc1ccc2oc(CN(Cc3ccccc3)C(=O)Nc3c(F)cc(F)cc3F)c(-c3ccc(Cl)cc3)c2c1
inactive: [2] | [6] | [3] | [4]

CCN(Cc1cccnc1)C(=O)c1cccc(Cl)c1[C@]1(C)C(=O)N(Cc2ccc(OC)cc2OC)c2ccc(Cl)cc21
inactive: [2] | [3] | [4]

CCCCCc1ccc(N)cc1
inactive: [2] | [6] | [9] | [3] | [4]

CCCOC(=O)c1cc(O)c(O)c(O)c1
not listed: [1] | [5] | [9]
inactive: all other assays above

CC(=O)N1CCN(c2ccc(OC[C@H]3CO[C@](Cn4ccnc4)(c4ccc(Cl)cc4Cl)O3)cc2)CC1
inactive: [6] | [9] | [3] | [4]

C[C@]12CC[C@@H]3c4ccc(O)cc4CC[C@H]3[C@@H]1CCC2=O
inactive: [1] | [2] | [3] | [4]

CC(C)(C)c1csc(-c2cc3cc(OCc4ccccc4CC(=O)O)ccc3o2)n1
active: [8] 24.4 µM
not listed: [1] | [2] | [5]
inactive: all other assays above

CC(O)CC(C)(C)O (stereo unspecified)
inactive: [2] | [6] | [3] | [4]
